From PubChem BioAssay AID764 (NMMLSC, 2007)
Among all 190,000 compounds or so, about 220 (0.12%) were called active. Another 2% or so got no clear call; they are omitted.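 How the source made its calls: active means GTP binding at least 20 percentage points away from the 100% baseline, in either direction, so actives lie on both sides; inconclusive means Compound likely fluorescent itself, or too few beads counted; inactive means the rest.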 The entries come from a sample that favours actives as a whole.

Target: Ras-related C3 botulinum toxin substrate 1 (Homo sapiens) (UniProt P63000)
Assay: GTP binding modulators of activated mutant Rac1, primary screen, biochemical, bead-based flow cytometry, multiplex, fluorescent GTP (AID 764)
Conditions: GST-Rac1 activated beads, at 10 µM, actives lie on both sides, 100% means binding = to untreated wells

| Structure (SMILES) | percent activity (GTP binding) |
| --- | --- |
| O=C(Nc1nnc(Cc2ccccc2)s1)c1cnccn1 | 99% (inactive) |
| Cc1cnc(C(=O)OCC(=O)N2CCc3ccccc32)cn1 | 96% (inactive) |
| COc1ccccc1NC(=O)c1c(Br)cnn1C | 95% (inactive) |
| COc1cc2c(C(=O)N3CCN(C)CC3)c(CSc3ccccc3)n(C)c2cc1Br | 94% (inactive) |
| Cc1cc(C)nc(Nc2ncn[nH]2)n1 | 96% (inactive) |
| CCOc1ccc(Br)cc1S(=O)(=O)N1CCC(C(=O)O)CC1 | 94% (inactive) |
| CC(C)(C)NC(=O)NC(=O)COC(=O)C1(C)CC1(Cl)Cl (configuration not stated) | 97% (inactive) |
| CCC(C)N(C(=O)COC(=O)C1C(C(=O)OC)=C(C)NC(C)=C1C(=O)OC)C1CCS(=O)(=O)C1 (configuration not stated) | 95% (inactive) |
| O=C(O)/C=C/c1cn(-c2ccccc2)nc1-c1cccs1 | 89% (inactive) |
| COc1ccc(OC)c(S(=O)(=O)Nc2cccc(-c3ccc4nncn4n3)c2)c1 | 95% (inactive) |
| CCCC(=O)NC(=S)Nc1ccc(CN2CCOCC2)cc1 | 95% (inactive) |
| O=C(CC1CCCCC1)NCc1ccco1 | 92% (inactive) |
| Cc1ccc(NC(=O)C(=O)NCc2ccco2)c(C)c1 | 98% (inactive) |
| Cn1cc(CN2CCCC(CO)C2)c(-c2ccc(Oc3ccccc3)cc2)n1 (configuration not stated) | 94% (inactive) |
| CCN1CCc2nc(NC(=O)c3cc(F)c(F)cc3Cl)sc2C1 | 95% (inactive) |
| CCN(CC)P(=O)(Nc1ccc(SC(F)F)cc1)c1ccc(N(C)C)cc1NC(=O)c1ccco1 (configuration not stated) | 92% (inactive) |
| O=C(C1CC1)N1N=C2CCCCC2C1(O)C(F)(F)F (configuration not stated) | 96% (inactive) |
| Cc1ccc(CSCC(N)C(=O)O)cc1 (configuration not stated) | 97% (inactive) |
| COc1cccc(CNn2cn[nH]c2=S)c1OCc1ccccc1 | 95% (inactive) |
| CC(C)(C)CN1CCNC(=O)C1CC(=O)NC1Cc2ccccc2C1 (configuration not stated) | 91% (inactive) |
| COc1ccc(N2CCN(C(C)=C3C(=O)c4ccccc4C3=O)CC2)cc1 | 92% (inactive) |
| COc1ccc(N(CC(=O)Nc2ccc(C)cc2C)S(=O)(=O)c2ccccc2[N+](=O)[O-])c(OC)c1 | 93% (inactive) |
| Cc1cccc(N(C(=O)Cc2cccs2)C(C(=O)NCc2ccco2)c2ccncc2)c1 (configuration not stated) | 101% (inactive) |
| O=C(CN1CCN(C/C=C/c2ccccc2)CC1)Nc1ccc(F)cc1F | 93% (inactive) |
| O=C1N/C(=C/c2cccs2)C(=O)N1Cc1ccc(F)cc1 | 97% (inactive) |

| Structure (SMILES) | percent activity (GTP binding) |
| --- | --- |
| COc1ccc(/C=C/CN2CCCC(C(=O)c3cc(F)ccc3F)C2)cc1 (configuration not stated) | 96% (inactive) |
| O=C(Nc1ccc(N2CCOCC2)cc1)c1ccc(-c2ccccc2[N+](=O)[O-])o1 | 93% (inactive) |
| CCNC(=O)c1ccc(OCC(=O)Nc2ccc(F)cc2)c(OC)c1 | 94% (inactive) |
| Cc1ccc(C)c(NC(=O)CCC(=O)N/N=C2/CC(=O)CC(C)(C)C2)c1 | 96% (inactive) |
| O=C(Nc1ccc2c(c1)C(=O)OC2)Nc1cccc2ccccc12 | 96% (inactive) |
| COc1cccc(CC(=O)N2CCCC(CCC(=O)N3CCN(c4ccccn4)CC3)C2)c1 (configuration not stated) | 96% (inactive) |
| COc1ccc(C(=O)/C=C/c2ccc(OC3CSC3)cc2)cc1 | 95% (inactive) |
| CCOC(=O)C1CCN(C(=O)C2(NC(=O)Nc3cccc(F)c3)CCCCC2)CC1 | 97% (inactive) |
| Cn1c(SCC(=O)NC2CCCCC2)nnc1-c1ccc(N)cc1 | 96% (inactive) |
| CS(=O)(=O)Nc1cccc(-c2cn3ccccc3n2)c1 | 96% (inactive) |
| CCOc1ccc(C(CC(=O)O)n2cnnn2)cc1OC (configuration not stated) | 91% (inactive) |
| CC(C)N(C(=O)CSc1nc(COc2ccccc2)nc2ccccc12)C(C)C | 93% (inactive) |
| Cc1cc(C(=O)NNC(=O)c2cccc(S(=O)(=O)N3CCOCC3)c2)c2ccccc2n1 | 93% (inactive) |
| CCOC(=O)C1CCN(S(=O)(=O)c2cc(F)ccc2OC)CC1 | 96% (inactive) |
| COc1c(F)c(F)c(C(=O)O)c(Nc2ccccc2C)c1F | 97% (inactive) |
| CC(=O)c1ccc(NC(=S)N(Cc2ccccc2)C(C)C2CC2)cc1 (configuration not stated) | 93% (inactive) |
| COc1ccc(N2CCN(C(=O)CCSCc3ccccc3F)CC2)cc1 | 92% (inactive) |
| Cc1cc(C)c(C#N)c(N2CCC(C(N)=O)CC2)n1 | 98% (inactive) |
| CCOC(=O)c1sc(/N=C/C2=C(O)CC(C)(C)CC2=O)c(C(=O)OCC)c1C | 95% (inactive) |
| CC(=O)NC1(c2ccc(F)cc2)CCN(C(=O)c2c(F)cccc2F)CC1 | 92% (inactive) |
| CCOC(=O)CNC(=O)/C(=C\c1ccc(F)cc1)NC(=O)c1ccccc1 | 95% (inactive) |
| CCOC(=O)C(C)n1nc(-c2ccccc2)c2ccccc2c1=O (configuration not stated) | 96% (inactive) |
| COc1ccc(S(=O)(=O)N2CCN(C(=O)c3cc(C)oc3C)CC2)cc1 | 97% (inactive) |
| COc1ccc(/C=C/C(=O)c2cc(Br)ccc(=O)c2O)cc1 | 78% (active) |
| CC(=O)Nc1ccc(Sc2ccccc2C(=O)N2CCCC2)cn1 | 98% (inactive) |

| Structure (SMILES) | percent activity (GTP binding) |
| --- | --- |
| Cc1cc(C(=O)CC#N)c(C)n1-c1c(C)n(C)n(-c2ccccc2)c1=O | 96% (inactive) |
| O=C(O)CCN(Cc1ccccc1)S(=O)(=O)c1c(Cl)cccc1Cl | 95% (inactive) |
| Cc1ccc(Nc2c(F)c(F)c(F)c(F)c2C(=O)O)c(C)c1 | 139% [activator] (active) |
| COC(=O)CN1C(=O)N/C(=C/c2ccc(OC)c(C)c2OC)C1=O | 96% (inactive) |
| COc1ccc(CCNC(=O)CN(c2ccccc2)S(C)(=O)=O)cc1 | 97% (inactive) |
| CCOC(=O)N1CCN(CCC(=O)Nc2cc(OC)ccc2OC)CC1 | 96% (inactive) |
| Cc1[nH]c2ccccc2c1/C=C(/C#N)C(=O)NC(C)C | 95% (inactive) |
| CCCN(CC(=O)Nc1ccccc1C)C(=O)c1cc(=O)[nH]c2ccccc12 | 95% (inactive) |
| Cc1ccc(CC2CC(=O)N(c3nc(C)cc(C)n3)C2=O)cc1 (configuration not stated) | 97% (inactive) |
| CCC(=O)Nc1ccc(Nc2nc(Cl)nc(Nc3ccc(NC(=O)CC)cc3)n2)cc1 | 94% (inactive) |
| CC1Cc2ccccc2N1S(=O)(=O)c1c(N)n(C)c(=O)n(C)c1=O (configuration not stated) | 102% (inactive) |
| CSc1ncnc2sc(C)c(C)c12 | 93% (inactive) |
| S=C(Nc1ccc(Br)cc1Cl)N1CCC2(CC1)OCCO2 | 98% (inactive) |
| Cc1ccc(C)c(-n2cc(CN3CCN(C(=O)c4ncn[nH]4)CC3)c(-c3ccccc3)n2)c1 | 95% (inactive) |
| Cc1ncc([N+](=O)[O-])n1CCOC(=O)c1ccc(Br)cc1 | 91% (inactive) |
| CCC(=O)N1CCC(C(N)=O)(N2CCCCC2)CC1 | 96% (inactive) |
| CCC(C)(C)NC(=O)C(c1ccccn1)N(C(=O)c1csnn1)c1ccccc1 (configuration not stated) | 96% (inactive) |
| Cc1ccc(C(=O)CS(C)(=O)=O)cc1 | 99% (inactive) |
| O=C(COC(=O)c1ccc(F)cc1)Nc1nc2ccc([N+](=O)[O-])cc2s1 | 93% (inactive) |
| CCOC(=O)c1c(C)[nH]c(C2=NNC(=NC(C)COC)SC2)c1C (configuration not stated) | 97% (inactive) |
| CC(C)N(Cc1nc(-c2ccc3c(c2)OCO3)no1)CC1CCC(=O)N1 (configuration not stated) | 98% (inactive) |
| CC1(C)OC(=O)C(=CSc2ccc(C(C)(C)C)cc2)C(=O)O1 | 96% (inactive) |
| COc1ccc(/C=N/n2c(C)cc(C)cc2=O)cc1 | 97% (inactive) |
| CCOC(=O)/C(=N\Nc1ccccc1[N+](=O)[O-])c1csc(Nc2ccccc2)n1 | 91% (inactive) |
| O=C(CCNC(=O)Cn1ccc2ccccc2c1=O)NCCC1=CCCCC1 | 101% (inactive) |

| Structure (SMILES) | percent activity (GTP binding) |
| --- | --- |
| Cc1ccc(C(=O)Nc2cccc3ncccc23)cc1[N+](=O)[O-] | 94% (inactive) |
| CCOC(=O)C1=NOC(Cn2cc(C(C)=O)c(=O)[nH]c2=O)C1 (configuration not stated) | 92% (inactive) |
| C=CCN(CC=C)S(=O)(=O)c1ccc(C(=O)Nc2sc3c(c2C(N)=O)CCCCC3)cc1 | 100% (inactive) |
| COc1cccc(OC)c1C(=O)NC(=S)Nc1ccc(N2CCOCC2)c(Cl)c1 | 95% (inactive) |
| CSc1ncccc1C(=O)NC1CCCCCC1 | 96% (inactive) |
| Cn1cc(CN2CCCCC2c2ccccn2)c(-c2ccc3c(c2)OCCO3)n1 (configuration not stated) | 97% (inactive) |
| C1CC1Cc1noc(CN2CCN(CC3CC3)CC2)n1 | 94% (inactive) |
| CN(C)C(CNC(=O)c1cccc(C#N)c1)c1ccco1 (configuration not stated) | 97% (inactive) |
| Cc1ccc(SC(C)C(=O)NCc2ccc(F)cc2)cc1 (configuration not stated) | 94% (inactive) |
| CC(C)(C)C(=O)CSc1nc2ccccc2o1 | 96% (inactive) |
| COc1cccc(/C=C2\SC(=N)N(c3ccc(F)cc3)C2=O)c1 | 93% (inactive) |
| CC(=O)C1C(c2ccc(Cl)cc2)c2c(n[nH]c2C)CC1(C)O (configuration not stated) | 97% (inactive) |
| CCN(CC)S(=O)(=O)c1ccc(N2CCOCC2)c(NC(=O)C2COc3ccccc3O2)c1 (configuration not stated) | 97% (inactive) |
| COc1cccc(Cn2cnc3c([N+](=O)[O-])c(C)c(C)cc32)c1 | 96% (inactive) |
| Cc1nc2ccccn2c1C(=O)NN=C1CCN(C)CC1 | 98% (inactive) |
| C/C=C/c1ccc(OCC(O)CN2CCCCCCC2)c(OC)c1 (configuration not stated) | 96% (inactive) |
| O=C(c1ccc2ccccc2n1)N1CCN(c2ccccc2Cl)CC1 | 95% (inactive) |
| O=C(NCCOc1ccccc1F)Nc1ccc(Br)cc1 | 93% (inactive) |
| CCOc1ccc(CN2CCN(Cc3ccc(C)o3)CC2CCO)cc1 (configuration not stated) | 96% (inactive) |
| Cc1noc(C)c1/C=N/Nc1ccc2ccccc2n1 | 97% (inactive) |
| Cn1cccc1/C=C1\SC(=O)N(CC(=O)Nc2ccc(F)cc2)C1=O | 95% (inactive) |
| COc1cc2sc(C)nc2cc1C | 95% (inactive) |
